Reference: PubChem BioAssay (NCI)
The panel holds about 83,000 compounds, 20% with a hit somewhere; the sample as a whole holds those more often.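 Plates (96-well) were seeded with cells, treated with compound at one concentration, and incubated for 48 hours before percent growth was determined.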 Unmarked numbers belong to inactive results. Activity calls are given as the source filed them. Rule for the calls: active = growth percent below 10; inactive = the rest.

Assays:
Experiment in all cases: NCI-60 one-dose screen, 48 h (100 = growth as untreated, 0 = no growth, -100 = all killed)
Conditions in all cases: 10 µM unless noted
HCT-15 colon = test system: HCT-15 colon
HT29 colon = test system: HT29 colon
SNB-75 CNS = test system: SNB-75 CNS
SNB-19 CNS = test system: SNB-19 CNS
U251 CNS = test system: U251 CNS
PC-3 prostate = test system: PC-3 prostate
SK-MEL-5 melanoma = test system: SK-MEL-5 melanoma
UACC-62 melanoma = test system: UACC-62 melanoma
LOX IMVI melanoma = test system: LOX IMVI melanoma
SK-MEL-28 melanoma = test system: SK-MEL-28 melanoma
EKVX NSCLC = test system: EKVX NSCLC
SN12C renal = test system: SN12C renal
UO-31 renal = test system: UO-31 renal
TK-10 renal = test system: TK-10 renal
ACHN renal = test system: ACHN renal
CAKI-1 renal = test system: CAKI-1 renal
A498 renal = test system: A498 renal
CCRF-CEM leukemia = test system: CCRF-CEM leukemia
MOLT-4 leukemia = test system: MOLT-4 leukemia

| SMILES | growth (HCT-15 colon) | growth (HT29 colon) | growth (SNB-75 CNS) | growth (SNB-19 CNS) | growth (U251 CNS) | growth (PC-3 prostate) | growth (SK-MEL-5 melanoma) | growth (UACC-62 melanoma) | growth (LOX IMVI melanoma) | growth (SK-MEL-28 melanoma) | growth (EKVX NSCLC) | growth (SN12C renal) | growth (UO-31 renal) | growth (TK-10 renal) | growth (ACHN renal) | growth (CAKI-1 renal) | growth (A498 renal) | growth (CCRF-CEM leukemia) | growth (MOLT-4 leukemia) |
| --- | --- | --- | --- | --- | --- | --- | --- | --- | --- | --- | --- | --- | --- | --- | --- | --- | --- | --- | --- |
| CNC(=O)CN1CCC(Oc2cc3c(Nc4cccc(Cl)c4F)ncnc3cc2OC)CC1 | 66.8% | 36.8% | 20.9% | 70.3% | 80.4% | 65.7% | 77.2% | 86.8% | 37.7% | 91.7% | 32.1% | 42.7% | 26.3% | 1.03% (active) | 8.22% (active) | 10.6% | 44.2% | 64.7% | 51.7% |
| Cn1ccnc1C(=O)/C=C/c1ccc(CC(=O)Nc2ccc(S(F)(F)(F)(F)F)cc2)cc1 | 1.2% (active) | -36% (active) | 3.35% (active) | -39.9% (active) | -93.3% (active) | -32.7% (active) | 33.2% | -2.41% (active) | -78.7% (active) | 38.2% | -27.4% (active) | -11.8% (active) | -90.5% (active) | 5.88% (active) | -21.6% (active) | -31.4% (active) | 13.5% | 8.93% (active) | -10.5% (active) |
| C/C(=N\NC(=O)Cn1c(-c2ccc(S(C)(=O)=O)cc2)nc2ccccc21)c1ccc(Cl)cc1 | 87.8% | 98.3% | 81.1% | 93.4% | 89.7% | 52.2% | 91.7% | 84.7% | 100% | 113% | 101% | 97.4% | 66.1% | 109% | 93.6% | 91.9% | 104% | 77% | 79.7% |
| Cc1ncc(-c2ccnc(Nc3ccc(S(C)(=O)=O)cc3)n2)n1C(C)C | 1.34% (active) | -16.6% (active) | -37.9% (active) | 7.36% (active) | 3.47% (active) | -11.1% (active) | -55.5% (active) | -71.5% (active) | 3.16% (active) | -41.8% (active) | -10.5% (active) | 0.723% (active) | -9.24% (active) | -3.89% (active) | 0.0849% (active) | 9.99% (active) | -42.6% (active) | 4.05% (active) | -32.6% (active) |
| O=C(CNc1nnc(-c2ccc(Cl)cc2)o1)Nc1ccc(-c2nc3ccccc3s2)cc1 | 89.6% | 95.7% | 85.8% | 90.6% | 81.6% | 88.6% | 92.1% | 86.1% | -43.1% (active) | 117% | 104% | 94.5% | 73.3% | 91.7% | 112% | 100% | 82% | 53.3% | 33.2% |
| COc1ccc(Cl)c(Nc2nc3ccccc3nc2NS(=O)(=O)c2cccc(NC(=O)C(C)(C)N)c2)c1 | 44.9% | 27.7% | -20.2% (active) | 63.9% | 35% | 22.3% | 57.1% | 36.5% | 25.8% | 53.1% | 48.5% | 51.2% | 8.83% (active) | 29.8% | 40.3% | 29% | -33.2% (active) | 46.9% | 13.4% |
| COc1cc2ncnc(Nc3ccc(O)cc3)c2cc1OC | 95.8% | 68.2% | 64% | 77.7% | 83.6% | 91% | 98.2% | 76.7% | 92.2% | 97% | 66.3% | 62.2% | 36.8% | 2.22% (active) | 31.1% | 43.4% | 81.3% | 77.7% | 75.3% |
| CC1(O)CC(c2nc(-c3ccc4ccc(-c5ccccc5)nc4c3)c3c(N)nccn23)C1 (configuration not stated) | 21.1% | 5.34% (active) | 32% | 64.7% | 56.7% | 35.3% | 15% | 39.9% | 34.7% | 40.7% | 58.8% | 41.7% | 6.56% (active) | 42.6% | 31.7% | 10.1% | -3.83% (active) | 27.1% | 12.9% |
